# Shiga inhibitor = inhibitors of Shiga toxin in Vero cells; Vero cells, Shiga toxin protein synthesis inhibition reporter; inhibition, % at 38.7 µM; actives 9.2% (n = 290,000); AID 2315; in the data active means inhibition mostly above about 28%, no sharp cut-off; inactive means mostly below about 43%; further: 0% is about no effect
# HCV inh = blocks hepatitis C virus; Huh7.5.1 HCVcc-Cre infection, luciferase reporter, 44 h; Potency, µM (doses to about 41.8 µM), for the others: top-dose activity change, negative = inhibition, most hits filed as inhibitors; actives 3.4% (n = 340,000); AID 651820; further: potency means the concentration at half of the fitted maximal effect; on the % scale 0 is the no-effect control and ±100 the full control effect
#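 Cells (1,000/well) were plated 4 h before compound, then infected with HCVcc-Cre virus (~0.5 moi). After 44 h further culture, infection was read as luciferase luminescence following a 15 min substrate incubation at room temperature.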
# Pf growth 96h = P. falciparum growth inhibition at 96 hours | AID 504834 | P. falciparum luciferase reporter growth, 96 h | actives 6.9% (n = 320,000) | Potency, µM (top dose mostly 28.7 µM), inactives show at the highest dose activity change, negative = inhibition, usual class: inhibitors; further: potency means the concentration at half of the fitted maximal effect; on the % scale 0 is the no-effect control and ±100 the full control effect
#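 Two parasite generations (96 h, 37 C, 5% CO2) of compound exposure in infected erythrocytes (0.05% parasitemia, 2% hematocrit). Luciferase-reporter P. falciparum; decreased luminescence indicates inhibited growth, aimed at apicoplast-acting delayed death.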
# AMA1-RON2 inh = AMA1-RON2 (P. falciparum) interaction inhibition; AlphaScreen AMA1-biotinylated RON2 peptide binding; Potency, µM (titrated, usually from 58.2 µM), without a hit: at the top dose activity change, negative = inhibition, actives largely listed as inhibitors; actives 0.2% (n = 360,000);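 further: potency means the concentration at half of the fitted maximal effect; 0% = vehicle wells and -100% = peptide control; nearly all actives have a fitted effect of over 45% in size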
#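 AMA1 (3D7) with his tag at 25 nM final met compounds first, then biotinylated RON2 peptide at 25 nM; detection used donor plus acceptor beads, 10 µg/mL apiece, read by AlphaScreen after 30 min at room temperature.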
# Pf growth 48h = P. falciparum growth inhibition at 48 hours (one generation); P. falciparum luciferase growth in erythrocytes, 48 h; Potency, µM (titrated, usually from 28.7 µM), inactives show at the top dose activity change, negative = inhibition, actives largely listed as inhibitors; actives 5.9% (n = 310,000); AID 504832; further: potency means the concentration at half of the fitted maximal effect; on the % scale 0 is the no-effect control and ±100 the full control effect
#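 Luciferase-expressing parasites in RBCs, 2% Hct / 0.1% parasitemia final; RPMI 1640 + 0.5% Albumax; 37 C, 5% CO2, one generation; luminescence read-out, lower signal = inhibition.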
# Cycloheximide cs = counter-screen hit for Shiga toxin inhibitors, cycloheximide; cell reporter, cycloheximide protein synthesis inhibition counterscreen; max response, %; actives 12% (n = 300,000); AID 2314; in the data active means max response mostly above about 13%, no sharp cut-off; inactive means mostly below about 14%; further: read at 38.3 µM for the half of the compounds with a filed dose; 0% is about no effect
# Numbers without * were called inactive; i = inactive; ? = inconclusive; / = no result given; [ ] = another dose, or the depositor's remark. An excerpt weighted towards active compounds, which were near 21% of everything screened. Unless noted, the call rests on the fitted dose curve; in most records, active means well fitted curve in the direction sought with a large enough effect; inconclusive means small, poorly fitted or top-dose-only effect, or another doubt; inactive means no such curve, though single readings can be large; an effect the other way counts as inactive or inconclusive.
SMILES,Shiga inhibitor,HCV inh,Pf growth 96h,AMA1-RON2 inh,Pf growth 48h,Cycloheximide cs
COc1ccc(COC(=O)C2=C(C)NC(=O)NC2c2ccc(O)c(OC)c2)cc1 (stereo not drawn),-5,-17%,10µM*,-5%,/,-4
CCCc1cc(=O)[nH]c(SCC(=O)Nc2ccc(C)cc2)n1,-19,12%,?,-12%,6%,-3
O=C(NCCNC(=O)c1cc(Cl)ccc1Cl)c1cnccn1,-5,13%,7%,15%,5%,-3
Cc1ccc(C(=O)OCCN(C)Cc2ccccc2)cc1,-7,9%,-12%,-5%,10%,12
Fc1ccc(N2N=C(c3cccs3)CC2c2ccccc2)cc1 (stereo not drawn),20,?,12%,17%,13µM*,11
O=S(=O)(NCc1nc(-c2ccccc2)no1)c1ccc(F)cc1,13,-5%,-28%,16%,11%,-1
CC(=O)c1ccc(C(=O)N2CCCC(CNC(=O)c3ccccc3Cl)C2)cc1 (stereo not drawn),19,2%,-9%,-15%,6%,15*
O=C(CCNC(=O)c1ccco1)Nc1ccc(Cl)cc1F,-8,22%,31%,-7%,9%,31
O=C(/C=C/c1ccc(N2CCC(c3ccccc3)=N2)cc1)c1ccccc1,80*,?,34%,6%,106%,39*
CC(C)NC(=O)c1ccc2c3n(nc2c1)-c1ccc(Cl)cc1CO3,60*,?,215%,-1%,154%,21*
Cc1cc(-c2ccccc2)n[nH]1,34,6%,40%,0%,47%,14
CS(=O)(=O)NC(=O)CCC/C=C\C[C@H]1C(=O)C[C@@H](O)[C@@H]1/C=C/[C@@H](O)COc1ccccc1,-13,/,/,/,/,-7
COc1ccc(/C=C(\NC(=O)c2ccc(C)cc2)C(=O)Nc2c(C)n(C)n(-c3ccccc3)c2=O)cc1,-11,5%,-22%,-9%,-28%,-2
CCN(CC)C(=O)C(=O)Nc1ccc(F)c(Cl)c1,88*,5%,-16%,-14%,54%,28*
O=C(CCCOc1ccccc1)NCCc1nc2ccccc2[nH]1,-8,19%,-26%,-6%,20%,-2
COc1cccc(-c2nc(CS(=O)(=O)CC(=O)NCCc3cc(OC)ccc3OC)c(C)o2)c1,-4,?,13µM*,-12%,-28%,0
c1ccc(Cn2nnc3c(NCC4CCCO4)ncnc32)cc1 (stereo not drawn),56,-21%,12µM*,3%,42%,9
C=CCOC(=O)C1=C[C@@H](c2cn(C(C)=O)c3ccccc23)C[C@@H](OCCCCO)O1,-21,-19%,?,-10%,?,-2
Cc1nc(SCC(=O)Nc2nc3ccccc3s2)n[nH]1,69*,?,?,-3%,51%,54*
Cc1ccc(C(=O)OCC(=O)Nc2ccc(C(N)=O)cc2)s1,/,14%,20%,-12%,?,/
O=C(CCC1N=C2c3ccccc3N=C(SCC(=O)NCc3ccco3)N2C1=O)NCc1ccco1 (stereo not drawn),-8,5%,?,-14%,-17%,0
CCCC(=O)N1CCC1(C)C(=O)NS(=O)(=O)c1cccc(C)c1 (stereo not drawn),/,/,/,-5%,/,/
COC(=O)c1cccc(C23CC4(C2)[C@H](CN(Cc2ccc(-c5ccccc5)cc2)[C@@H]4c2ccccc2)C3c2ccc(C(F)(F)F)cc2)c1 (stereo partly drawn),2,0%,?,-2%,?,-3
Cc1c(C(=O)O)oc2ccc(S(=O)(=O)NCc3ccc4c(c3)OCO4)cc12,-6,19%,5.9µM*,5%,0%,-2
Cc1coc2c(C)c3oc(=O)c(CCC(=O)NCCCn4ccnc4)c(C)c3cc12,2,?,?,-20%,10µM*,-1
CC(C)C[C@@H]1CN(CCCC[C@H]2CNC(=O)C(=O)N2CCC2CCCCC2)C(=O)C(=O)N1Cc1ccccc1,/,/,/,5%,/,/
CC(C)=CCC[C@H](C)C[C@@H]1Cc2[nH]c(=S)[nH]c(=O)c2[C@@H](c2ccc(F)cc2)O1,/,/,/,97%,/,/
Cc1nnc(SCC(=O)Nc2cc(C(C)(C)C)nn2-c2ccccc2)s1,-12,8%,0%,-12%,-6%,-4
CCn1ncc(C2=NOC(C(=O)Nc3cccnc3)C2)c1C (stereo not drawn),13,/,-23%,-8%,-1%,19*
